From PubChem BioAssay (Tox21)
Results filed as inconclusive are left out. Activity calls are given as the source filed them. Unless noted, calls follow the shape of the dose curve; as a rule, active = well fitted curve in the direction sought with a large enough effect in the repeat runs; inconclusive = weak or mixed curves; inactive = no such curve, though single readings can be large; an effect the other way counts as inactive or inconclusive.

Assays:
[1] = qHTS assay to identify small molecule antagonists of the thyroid receptor (TR) signaling pathway - cell viability counter screen (AID 743064); also: nearly all actives have a fitted effect of over 50% in size
How it was run: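 GH3.TRE-Luc rat pituitary cells dosed after 4 hr plating, co-stimulated with T3 at 1 nM final, incubated 23.5 h at 37 C. Viability measured in the same wells by CellTiter-Fluor fluorescence after 30 min further at 37 C.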

[2] = qHTS assay to identify small molecule antagonists of the thyroid receptor (TR) signaling pathway (AID 743065); also: series mostly up to about 70 µM; nearly all actives have a fitted effect of over 55% in size
How it was run: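 GH3.TRE-Luc rat pituitary cells (two TREs driving luciferase) were dosed with compound, then stimulated with 1 nM T3 (final) for 23.5 h at 37 C. ONE-Glo luminescence was the read-out, with CellTiter-Fluor fluorescence as the cytotoxicity counter-screen.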

[3] = test system: thyroid hormone receptor (rat, GH3 cells); test: qHTS assay to identify small molecule agonists of the thyroid receptor (TR) signaling pathway (AID 743066; calls by dose curve)
[4] = target: Estrogen receptor (Homo sapiens) (UniProt P03372); test: qHTS assay to identify small molecule antagonists of the estrogen receptor alpha (ER-alpha) signaling pathway (AID 743069; active = well fitted curve in the direction sought with a large enough effect in the signal ratio in the repeat runs, not every such curve was filed as active; the % refers to the signal ratio)
Chain of Estrogen receptor (Homo sapiens) (P03372 whole entry, looked up): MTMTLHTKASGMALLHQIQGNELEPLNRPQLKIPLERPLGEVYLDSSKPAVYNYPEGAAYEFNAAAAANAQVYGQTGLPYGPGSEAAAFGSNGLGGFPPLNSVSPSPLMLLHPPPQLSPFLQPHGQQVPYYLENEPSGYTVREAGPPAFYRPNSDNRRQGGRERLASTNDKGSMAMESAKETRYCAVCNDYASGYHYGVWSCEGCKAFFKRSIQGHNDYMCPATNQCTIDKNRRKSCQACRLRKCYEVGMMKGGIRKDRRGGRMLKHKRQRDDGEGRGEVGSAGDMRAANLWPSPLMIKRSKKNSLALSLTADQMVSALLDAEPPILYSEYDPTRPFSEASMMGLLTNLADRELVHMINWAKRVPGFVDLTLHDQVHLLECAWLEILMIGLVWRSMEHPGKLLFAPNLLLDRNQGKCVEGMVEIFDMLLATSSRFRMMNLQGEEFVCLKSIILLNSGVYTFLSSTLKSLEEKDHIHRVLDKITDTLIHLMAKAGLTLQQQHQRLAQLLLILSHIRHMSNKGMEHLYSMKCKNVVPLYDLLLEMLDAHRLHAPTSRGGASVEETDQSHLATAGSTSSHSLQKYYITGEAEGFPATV
How it was run: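 Reporter cells (ER-alpha-bla, HEK293 background) are conditioned overnight in stripped-serum medium (2% charcoal-stripped FBS). Compound and 17beta-estradiol exposure runs 18 hr at 37C, 5% CO2.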

[5] = qHTS assay to identify small molecule antagonists of the estrogen receptor alpha (ER-alpha) signaling pathway - cell viability counter screen (AID 743074; calls by dose curve;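 also: HEK293 cells carrying ER-alpha-UAS-bla reporter stimulated with 17beta-estradiol; nearly all actives have a fitted effect of over 45% in size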)
[6] = target: Estrogen receptor (Homo sapiens) (UniProt P03372); test: qHTS assay to identify small molecule agonists of the estrogen receptor alpha (ER-alpha) signaling pathway (AID 743075; calls by dose curve;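 also: HEK293 GripTite cells with ER-alpha and UAS-driven beta-lactamase reporter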)
[7] = target: Estrogen receptor (Homo sapiens) (UniProt P03372); test: qHTS assay to identify small molecule agonists of the estrogen receptor alpha (ER-alpha) signaling pathway using the BG1 cell line (AID 743079); also: nearly all actives have a fitted effect of over 20% in size
[8] = qHTS assay to identify small molecule antagonists of the estrogen receptor alpha (ER-alpha) signaling pathway using the BG1 cell line - cell viability counter screen (AID 743081);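 also: compound given together with 17beta-estradiol as the ER stimulus; series mostly up to about 70 µM; nearly all actives have a fitted effect of over 45% in size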
Aromatase (Homo sapiens) = Aromatase (Homo sapiens) (UniProt P11511); test: qHTS assay to identify aromatase inhibitors (AID 743083); also: series mostly up to about 70 µM; nearly all actives have a fitted effect of over 55% in size
Chain of Aromatase (Homo sapiens) (P11511 whole entry, looked up): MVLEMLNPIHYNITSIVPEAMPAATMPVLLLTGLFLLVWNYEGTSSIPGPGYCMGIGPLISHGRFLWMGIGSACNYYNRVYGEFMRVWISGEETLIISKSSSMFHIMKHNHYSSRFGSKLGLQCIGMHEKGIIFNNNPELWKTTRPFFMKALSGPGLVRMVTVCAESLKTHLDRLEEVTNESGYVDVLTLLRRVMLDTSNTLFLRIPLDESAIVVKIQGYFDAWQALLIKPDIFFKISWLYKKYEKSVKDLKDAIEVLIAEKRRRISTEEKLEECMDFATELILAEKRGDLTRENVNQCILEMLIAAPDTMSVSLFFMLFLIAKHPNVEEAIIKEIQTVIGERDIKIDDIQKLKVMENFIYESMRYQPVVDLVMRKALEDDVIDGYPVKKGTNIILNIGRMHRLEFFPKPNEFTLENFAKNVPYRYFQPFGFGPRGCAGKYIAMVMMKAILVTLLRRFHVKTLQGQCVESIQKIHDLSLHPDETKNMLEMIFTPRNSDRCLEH

[9] = qHTS assay to identify aromatase inhibitors - cell viability counter screen (AID 743084);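 also: cells stimulated with testosterone during compound exposure; nearly all actives have a fitted effect of over 55% in size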
[10] = target: Aryl hydrocarbon receptor (Homo sapiens) (UniProt P35869); test: qHTS assay to identify small molecule that activate the aryl hydrocarbon receptor (AhR) signaling pathway (AID 743085);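 also: HG2L7.5c1 human HepG2 liver cells with stably integrated DRE-driven firefly reporter; series mostly up to about 70 µM; nearly all actives have a fitted effect of over 15% in size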
Chain of Aryl hydrocarbon receptor (Homo sapiens) (P35869 whole entry, looked up): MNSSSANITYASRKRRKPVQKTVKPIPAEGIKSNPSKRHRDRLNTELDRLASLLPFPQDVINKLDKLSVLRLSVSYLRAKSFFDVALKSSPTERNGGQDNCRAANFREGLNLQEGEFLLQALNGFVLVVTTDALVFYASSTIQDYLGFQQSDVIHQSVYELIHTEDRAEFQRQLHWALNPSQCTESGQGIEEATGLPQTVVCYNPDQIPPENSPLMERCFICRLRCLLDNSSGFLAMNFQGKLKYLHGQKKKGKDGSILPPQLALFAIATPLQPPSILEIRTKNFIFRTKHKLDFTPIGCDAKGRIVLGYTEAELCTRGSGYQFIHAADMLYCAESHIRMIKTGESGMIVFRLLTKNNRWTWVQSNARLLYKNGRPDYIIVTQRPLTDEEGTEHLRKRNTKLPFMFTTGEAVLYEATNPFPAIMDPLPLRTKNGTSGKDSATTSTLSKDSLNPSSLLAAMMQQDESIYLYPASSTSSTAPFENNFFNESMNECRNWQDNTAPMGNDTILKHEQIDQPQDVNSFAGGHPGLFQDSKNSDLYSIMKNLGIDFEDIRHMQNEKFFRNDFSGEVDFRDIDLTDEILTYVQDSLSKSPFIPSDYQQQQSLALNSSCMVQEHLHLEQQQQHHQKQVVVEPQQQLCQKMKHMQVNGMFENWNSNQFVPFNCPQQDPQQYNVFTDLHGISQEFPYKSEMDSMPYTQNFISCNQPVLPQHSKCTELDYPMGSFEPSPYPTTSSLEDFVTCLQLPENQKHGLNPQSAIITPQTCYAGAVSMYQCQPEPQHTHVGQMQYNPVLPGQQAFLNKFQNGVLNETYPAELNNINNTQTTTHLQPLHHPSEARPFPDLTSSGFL
How it was run: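 HepG2 cells stably carrying a 20-DRE firefly luciferase reporter (HG2L7.5c1) treated with compound for 24 hr at 37C. Luciferase read by ONE-Glo luminescence, with CellTiter-Fluor viability read first.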

[11] = qHTS assay to identify small molecule that activate the aryl hydrocarbon receptor (AhR) signaling pathway - cell viability counter screen (AID 743086);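 also: HepG2 liver cells carrying the AhR DRE luciferase reporter; series mostly up to about 70 µM; nearly all actives have a fitted effect of over 45% in size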
How it was run: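 HepG2-AhR-luc (HG2L7.5c1) cells, 4000/well, treated 24 h at 37 C with compound; viability measured as CellTiter-Fluor fluorescence after 30 min in the same wells as the luciferase read.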

[12] = target: Peroxisome proliferator-activated receptor gamma (Homo sapiens) (UniProt P37231); test: qHTS assay to identify small molecule agonists of the peroxisome proliferator-activated receptor gamma (PPARg) signaling pathway (AID 743094; active = well fitted activation curve with a large enough effect in the signal ratio in the repeat runs, not every such curve was filed as active; the % refers to the signal ratio)
Chain of Peroxisome proliferator-activated receptor gamma (Homo sapiens) (P37231 whole entry, looked up): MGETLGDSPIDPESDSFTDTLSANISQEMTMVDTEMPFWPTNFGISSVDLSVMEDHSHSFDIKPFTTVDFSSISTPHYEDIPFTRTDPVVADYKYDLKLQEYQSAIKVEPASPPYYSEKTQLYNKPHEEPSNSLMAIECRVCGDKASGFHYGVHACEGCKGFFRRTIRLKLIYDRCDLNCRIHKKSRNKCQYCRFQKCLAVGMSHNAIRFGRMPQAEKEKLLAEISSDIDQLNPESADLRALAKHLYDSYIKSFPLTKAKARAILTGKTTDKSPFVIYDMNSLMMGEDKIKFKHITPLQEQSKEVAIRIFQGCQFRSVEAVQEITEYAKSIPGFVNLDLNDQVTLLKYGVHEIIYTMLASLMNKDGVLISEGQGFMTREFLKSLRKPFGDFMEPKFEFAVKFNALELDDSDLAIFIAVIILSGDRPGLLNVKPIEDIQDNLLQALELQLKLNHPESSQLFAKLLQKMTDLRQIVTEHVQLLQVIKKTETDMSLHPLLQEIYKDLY
How it was run: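 Quantitative HTS agonist mode: stable HEK293H line with UAS-beta-lactamase reporter under PPARg control, 17 h compound exposure at 37C, fluorescence after 1 h FRET substrate loading at room temperature.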

[13] = target: Peroxisome proliferator-activated receptor gamma (Homo sapiens) (UniProt P37231); test: qHTS assay to identify small molecule antagonists of the peroxisome proliferator-activated receptor gamma (PPARg) signaling pathway (AID 743191; calls by dose curve; also: series mostly up to about 63 µM; nearly all actives have a fitted effect of over 30% in size)
How it was run: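 GeneBLAzer PPARg UAS-bla HEK293H cells, 5 h post-plating, exposed to compounds 17 h at 37C. LiveBLAzer B/G FRET substrate added for 1 h at room temperature; beta-lactamase reporter read by fluorescence intensity.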

[14] = qHTS assay to identify small molecule antagonists of the peroxisome proliferator-activated receptor gamma (PPARg) signaling pathway - cell viability counter screen (AID 743194); also: nearly all actives have a fitted effect of over 55% in size
How it was run: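 Cytotoxicity counter screen in PPARg-bla HEK293H cells, same wells as reporter assay. Compounds plus 50 nM rosiglitazone (final) for 17 h at 37 C, then viability read by CellTiter-Glo luminescence.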

[15] = qHTS assay for small molecule agonists of the antioxidant response element (ARE) signaling pathway (AID 743202; active = well fitted activation curve with a large enough effect in the signal ratio in the repeat runs, not every such curve was filed as active; the % refers to the signal ratio)
How it was run: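 Agonist mode reporter screen: HepG2 cells with ARE-controlled beta-lactamase are incubated with test compounds for 16 h at 37 C, and beta-lactamase activity is measured as fluorescence of cleaved B/G FRET substrate.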

[16] = qHTS assay for small molecule agonists of the antioxidant response element (ARE) signaling pathway - cell viability counter screen (AID 743203; calls by dose curve; also: nearly all actives have a fitted effect of over 55% in size)
How it was run: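 Seeded at 2,000 cells/well, ARE-bla HepG2 cells were incubated 5 hrs before compound addition. After 16 hrs of treatment at 37C with 5% CO2, CellTiter-Glo reagent was added and luminescence read 30 min later.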

[17] = qHTS assay for small molecule activators of the heat shock response signaling pathway - cell viability counter screen (AID 743209); also: nearly all actives have a fitted effect of over 50% in size
How it was run: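 First, HSE-bla HeLa cells were seeded at 1500 cells/well and kept overnight at 37 C. Next, compounds were pinned in and incubated 5 h. After the FRET substrate step, CellTiter-Glo was added and luminescence read 30 min later.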

[18] = qHTS assay to identify small molecule antagonists of the estrogen receptor alpha (ER-alpha) signaling pathway using the BG1 cell line (AID 743080; calls by dose curve;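 also: BG1 cells stimulated with 17beta-estradiol alongside compound; series mostly up to about 70 µM; nearly all actives have a fitted effect of over 25% in size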)
How it was run: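 Luminescence from a 4×ERE-luciferase reporter in BG1-Luc-4E2 cells served as read-out. Cells, pre-cultured 5 days in stripped-serum phenol-red-free medium, were exposed to compound with 17beta-estradiol co-stimulation for 21.5 h at 37 C.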

[19] = qHTS assay for small molecule activators of the heat shock response signaling pathway (AID 743210; active = well fitted activation curve with a large enough effect in the signal ratio in the repeat runs, with a control signal flat, not every such curve was filed as active; the % refers to the signal ratio;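 also: HeLa cells with beta-lactamase reporter driven by heat shock elements; series mostly up to about 63 µM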)
How it was run: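 Quantitative high-throughput format using an engineered HeLa line in which heat shock response elements drive beta-lactamase; after 5 h with compound, cells received a B/G FRET substrate and fluorescence was read.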

Measured: Potency

CC(=O)OCC(CCn1cnc2cnc(N)nc21)COC(C)=O
not listed: [18] | [19]
inactive: all other assays above

CCC(C)C1CCCCC1=O (stereo not drawn)
inactive: all assays above

CCSC(=O)N(CC(C)C)CC(C)C
not listed: [13]
inactive: all other assays above

CO[Si](CCCOCC1CO1)(OC)OC (stereo not drawn)
inactive: all assays above

C=CCS(=O)(=O)O
not listed: [10] | [15]
inactive: all other assays above

CCN(CC)CCNC(=O)c1cc(S(C)(=O)=O)ccc1OC
not listed: [17] | [18]
inactive: all other assays above

CC(=O)Nc1ccc(S(N)(=O)=O)cc1
inactive: all assays above
